In the library only some 1.9% were active in any assay of this set; here they are far more common.
aDG glyco up – alpha-DG glycosylation activation; Pro5-aDG cells, alpha-DG glycosylation AlphaScreen (IIH6); 0% Pro5, 100% B10-LARGE cell signal; activation, % at 10 µM; 360,000 tested, 0.22% active; AID 624168;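 active means activation of at least 8% versus controls, or a plate z-score of at least 8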;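 further: Pro5 are CHO cells carrying HIG-tagged alpha-DG that lacks glycosylation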
p47phox inh – p47phox (human) inhibition | P14598 | inhibition, % at 24.7 µM | p47phox/p22phox peptide binding, fluorescence polarization, 2 h | 220,000 tested, 0.53% active;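 active means inhibition above about 30%, limit read from the data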;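 further: 0% = p47phox with labelled peptide and 100% = labelled peptide alone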
Rev-erbA mod – Rev-erb alpha (human) modulation; P20393; Rev-erbα–FITC-DNA binding, fluorescence polarization, 90 min; activity, % at 10 µM; 370,000 tested, 0.79% active;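 active means activity above about 14%, limit read from the data; passing the limit was not always enough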;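 further: 0% = DMSO wells with 35 nM protein and 100% = DMSO wells with 750 nM protein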
EBNA-1 inh – blocks EBNA-1 binding to DNA; EBNA-1 DNA binding, fluorescence polarization; inhibition, % at 14.8 µM; 300,000 tested, 0.34% active; AID 1950; in the data active means inhibition above about 28%
ZTA counter – blocks Epstein-Barr virus ZTA, an EBNA-1 counter-screen | 320,000 tested, 0.15% active | inhibition, % at 11 µM | ZTA-DNA binding, fluorescence polarization | P03206; in the data active means inhibition above about 33%
Target sequence (P03206 whole entry, looked up): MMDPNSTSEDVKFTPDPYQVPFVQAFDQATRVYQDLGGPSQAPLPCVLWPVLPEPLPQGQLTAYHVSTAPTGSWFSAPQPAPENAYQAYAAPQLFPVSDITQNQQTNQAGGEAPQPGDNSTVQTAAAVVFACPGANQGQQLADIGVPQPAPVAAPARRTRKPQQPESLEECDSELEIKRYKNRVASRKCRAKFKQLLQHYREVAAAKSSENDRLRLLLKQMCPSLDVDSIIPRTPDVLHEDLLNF
PG9 binder – binds the HIV-1 gp120 antibody PG9; TR-FRET gp120-PG9 antibody binding; inhibition, % at 6.7 µM; 360,000 tested, 0.43% active; AID 624416; in the data active means inhibition above about 8.5%
* hit, by the source's call; · = no result given.

SMILES	aDG glyco up	p47phox inh	Rev-erbA mod	EBNA-1 inh	ZTA counter	PG9 binder
COc1ccc(-c2cc(=O)oc3cc(OCC(C)=O)ccc23)cc1	0	3	1	2	8	4
CCCCCCNC(=O)N[C@@H](C(=O)NCCC[C@H]1CN2C(=NC[C@@H]2Cc2ccccc2)N1CCc1cccc(OC)c1)C(C)C	·	66*	·	-10	-23	·
O=C(Nc1ccc(Br)cc1)OC1CC2CC1[C@H]1CCCCN1[C@H]2Cc1ccccc1 (stereo not given in full)	·	·	7	·	·	·
NC(=O)C1CCN(Cc2nc3ccccc3c(=O)[nH]2)CC1	0	33*	0	2	1	1
O=C(CSc1nnc(-c2cccnc2)n1-c1ccccc1)c1ccccc1Cl	·	·	8	·	·	·
Cc1nn(Cc2ccccc2)c(C)c1NC(=O)CSc1nc(-c2ccccc2)nc2c1cnn2-c1ccccc1	0	32*	10	·	·	1
O=C(CCl)NC1CCCCN(Cc2ccc(OC(F)(F)F)cc2)C1=O (stereo not given)	·	·	1	·	·	·
CCCc1cc(=O)oc2c(C)c(OCC(=O)c3ccc(N4CCCC4)cc3)ccc12	0	34*	-20	·	·	0
COc1cccc(N2CCN(CC(=O)NCc3cccc(OC)c3OC)CC2)c1	·	·	-1	·	·	·
Cc1ccc(-c2ccc(/C=N\NC(=O)c3cc4c(ccc5ccccc54)o3)o2)cc1[N+](=O)[O-]	-1	39*	-22	-7	-16	-2
CC(C)(C)c1ccc(C(=O)NNC(=O)C2CCCCC2)cc1	0	31*	1	-8	-2	-1
O=C(COCc1ccccc1)N1CC[C@H]2[C@H](CCCN2Cc2cc(F)cc(F)c2)C1	·	·	-3	·	·	·
O=C(Cn1c2c(c(-c3ccccc3)cc1=O)CCCC2)N1CCCCCC1	0	-12	9	-13	-13	-2
O=C(NC1CCC1)c1ccc(C#Cc2cccc(F)c2)cn1	·	·	-1	·	·	·
Cc1sc2nc(C(C)C)nc(SCC(=O)NC3CC3)c2c1C	0	·	6	129*	69*	-1
Cc1ccc(O)c(C(=O)c2cnn(C(=O)COc3ccccc3C#N)c2)c1	·	32*	·	0	-15	·
Cc1ccc(F)cc1N=Cc1c(O)c2ccccc2oc1=O	0	·	·	-1	4	·
CC1=NOC(=O)/C1=C/c1ccc(-c2ccc(Cl)cc2)o1	0	116*	·	-2	0	·
CCOC(=O)N1CCN(C(=O)C[C@H]2C[C@@]3(C(=O)OC)C(=C[C@H](COCc4ccccc4)O[C@@H]3C)N(Cc3ccc(Cl)cc3Cl)C2=O)CC1	·	·	-1	·	·	·
O=C(Cc1ccc(Cl)cc1)NNC(=O)Nc1cccc2ccccc12	0	60*	-1	7	0	-2
CC1Cc2ccccc2N1S(=O)(=O)c1cccc(C(=O)NCCCO)c1 (stereo not given)	0	-8	-1	2	-9	0
C[C@H]1[C@@H](OC(=O)Nc2ccccc2Cl)CC[C@@]23CCCN2C(=O)CCC[C@@H]13	·	·	3	·	·	·
O=C1NCCN1c1ccc(CN2CCN(C3CCCCC3)C(CCO)C2)cc1 (stereo not given)	2	64*	1	2	-1	0
N=C1/C(=C/c2ccc(-c3cccc(C(=O)O)c3)o2)C(=O)N=C2SC=C(c3ccccc3)N12	0	-74	-14	60*	35*	-1

Assay outcomes: PubChem BioAssay, several laboratories
